A selection: hits, their analogues and other compounds. The true share with any hit is near 14%.
Pf growth 96h: inhibits malaria parasite growth, 96 h. P. falciparum luciferase reporter growth, 96 h. Potency, µM (titrated, usually from 28.7 µM), hits mostly inhibitors. 320,000 tested, 6.9% active. AID 504834
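Two parasite generations (96 h, 37 C, 5% CO2) of compound exposure in infected erythrocytes (0.05% parasitemia, 2% hematocrit). Luciferase-reporter P. falciparum; decreased luminescence indicates inhibited growth, aimed at apicoplast-acting delayed death.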
HCMV inh: blocks human cytomegalovirus replication | activity change, negative = inhibition, % at 57.5 µM | HFF cells, HCMV-luciferase reporter, 72 h; stronger effect = lower value | 410,000 tested, 4.5% active | AID 1259415; in the data active = activity change below about -60%; inconclusive = no clear call, values can overlap the other calls; inactive = above about -39%
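Luciferase read-out from HCMV-luciferase-infected HFFs (MOI 1 PFU/cell) 72 h post infection at 37C; compounds added after 16 h cell attachment; activity normalized between buffer-only basal and Salinomycin (10uM) inhibitor controls.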
FBPA Giardia inh: inhibitors of Giardia lamblia fructose-1,6-bisphosphate aldolase; purified Giardia FBPA; Potency, µM (series often up to 59.6 µM), most hits filed as inhibitors; 290,000 tested, 0.71% active; also: nearly all actives have a fitted effect of over 55% in size
Target sequence (A8B2U2 whole entry, looked up): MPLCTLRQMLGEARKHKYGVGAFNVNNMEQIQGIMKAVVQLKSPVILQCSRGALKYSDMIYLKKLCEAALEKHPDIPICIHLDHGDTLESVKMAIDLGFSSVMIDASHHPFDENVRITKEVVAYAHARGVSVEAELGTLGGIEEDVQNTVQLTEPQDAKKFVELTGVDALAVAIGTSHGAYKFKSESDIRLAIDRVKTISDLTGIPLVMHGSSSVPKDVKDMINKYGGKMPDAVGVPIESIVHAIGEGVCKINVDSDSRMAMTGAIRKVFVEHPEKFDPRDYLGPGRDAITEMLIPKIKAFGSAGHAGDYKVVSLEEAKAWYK
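40 nM FBPA preincubated 10 min at RT with compound (up to 57.5 uM final), then substrate plus GAPDH/TPI/NAD/arsenate coupling and diaphorase/resazurin added. Fluorescence read after 20 min at RT, 525/598 nm.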
Pf growth 48h: P. falciparum growth inhibition at 48 hours (one generation) | P. falciparum luciferase growth in erythrocytes, 48 h | Potency, µM (doses to about 28.7 µM), most hits filed as inhibitors | 310,000 tested, 5.9% active
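Luciferase-expressing P. falciparum in infected erythrocytes (2% hematocrit, 0.1% parasitemia final) in RPMI 1640/0.5% Albumax were exposed to compound for 48 hours at 37 C, 5% CO2; growth read as luminescence.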
Sm TGR block: S. mansoni TGR enzyme inhibition. purified TGR, DTNB reduction, TNB absorbance 405 nm. Potency, µM (doses to about 114 µM), actives largely listed as inhibitors. 360,000 tested, 3% active; also: nearly all actives have a fitted effect of over 60% in size
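Kinetic colorimetric format: TGR-catalysed, NADPH-driven DTNB reduction monitored via TNB absorbance. Enzyme dispensed at 20 nM; compound exposure 15 min at room temperature before reaction start.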
Hits are given with their value; [ ] = another dose, or the depositor's remark. Unless noted, calls follow the shape of the dose curve; as a rule, active = well fitted curve in the direction sought with a large enough effect; inconclusive = small, poorly fitted or top-dose-only effect, or another doubt; inactive = no such curve, though single readings can be large; an effect the other way counts as inactive or inconclusive.

How did COC(=O)CN1C(=S)N(Cc2ccccc2)C(=O)C1CC(=O)Nc1ccc(OC)cc1 (stereo not drawn) do in these assays?
Pf growth 96h: inactive; HCMV inh: inactive; FBPA Giardia inh: inactive; Pf growth 48h: 4.1µM; Sm TGR block: inactive

How did COc1cccc(/C=N/NC(=O)C(C)Cn2cnc3ccccc32)c1 (stereo not drawn) do in these assays?
Pf growth 96h: inconclusive; HCMV inh: inactive; FBPA Giardia inh: inactive; Pf growth 48h: inactive; Sm TGR block: inactive

Results for COc1ccccc1CNC(=O)c1cc(-c2cccnc2)nc2ccccc12 ?
Pf growth 96h: inactive; HCMV inh: inactive; FBPA Giardia inh: inactive; Pf growth 48h: 10.4µM; Sm TGR block: inactive

How did CC(=O)c1ccc(C(=O)Nc2sc3c(c2C(N)=O)CCN(Cc2ccccc2)C3)cc1 do in these assays?
Pf growth 96h: inconclusive; HCMV inh: -74.1; FBPA Giardia inh: inconclusive; Pf growth 48h: inconclusive; Sm TGR block: inactive

What do the screens show for `CCc1cccc2sc(N3CCN(C(=O)c4ccc([N+](=O)[O-])o4)CC3)nc12`?
Pf growth 96h: 0.52µM; Pf growth 48h: 0.66µM; Sm TGR block: inactive

Results for COc1ccc(Cc2nnc(SCC(=O)c3ccc4c(c3)NC(=O)CO4)o2)cc1 ?
Pf growth 96h: inactive; HCMV inh: inactive; Pf growth 48h: inconclusive; Sm TGR block: inactive

How did Cc1[nH]c2ccccc2c1C(c1ccncc1)N1CCCCC1 (stereo not drawn) do in these assays?
Pf growth 96h: inactive[5.75 µM]; HCMV inh: inactive; FBPA Giardia inh: inactive; Pf growth 48h: inactive; Sm TGR block: 1.8µM

How did Clc1ccccc1-c1nc(-c2ccccc2)n[nH]1 do in these assays?
HCMV inh: inactive; FBPA Giardia inh: inactive; Pf growth 48h: inactive; Sm TGR block: inactive

Results for CCCCOC(=O)c1ccc(-n2nnc3c(sc4nc(C)cc(C)c43)c2=O)cc1 ?
HCMV inh: inactive; Sm TGR block: inactive

What do the screens show for `CC(=O)N(Cc1ccccc1)C(CC(=O)NCc1ccccc1)C(=O)O` (stereo not drawn)?
HCMV inh: inactive

How did O=C1NCCN(Cc2ccc(F)cc2)C1=O do in these assays?
HCMV inh: inactive; Sm TGR block: inactive

Results for CCCSc1ccc([C@@H]2[C@@H]3C(=O)N(C)C(=O)[C@@H]3[C@]3(C(=O)OC)CCCN23)cc1OC ?
Pf growth 96h: 8.28µM; Pf growth 48h: 11.7µM; Sm TGR block: 20µM

How did Cn1cc(-c2coc3c(C(=O)NCc4cccc(Cl)c4)cccc23)cn1 do in these assays?
HCMV inh: inactive

How did CCOc1ccc(C(=O)NCCn2cc(SCC(=O)NCCc3ccc(OC)c(OC)c3)c3ccccc32)cc1 do in these assays?
HCMV inh: inactive; Sm TGR block: inactive

How did O=C(NCC(=O)N1CCN(S(=O)(=O)c2c(F)cccc2F)CC1)c1ccccc1F do in these assays?
Pf growth 96h: inactive; HCMV inh: inactive; Pf growth 48h: inactive; Sm TGR block: inactive

What do the screens show for `CC(C)=CCC/C(C)=C/CO/N=C1/C[C@@H](O)[C@@H](O)[C@@H]2[C@@H]3C(=O)N(c4cccc(Oc5ccccc5)c4)C(=O)[C@H]3CC[C@H]12`?
FBPA Giardia inh: inactive[12.9 µM]

Results for O=C(Nc1ccc(N2CCOCC2)cc1)c1cnsn1 ?
Pf growth 96h: inactive; HCMV inh: -73; FBPA Giardia inh: inactive; Pf growth 48h: inactive; Sm TGR block: inactive

Results for Cc1ccc(N2C(N)=C(C#N)C(c3cccnc3)C3=C2CC(C)(C)CC3=O)cc1 (stereo not drawn) ?
Pf growth 96h: inactive; HCMV inh: inconclusive; FBPA Giardia inh: inactive; Pf growth 48h: inconclusive; Sm TGR block: 39.8µM

What do the screens show for `Cc1cccc(NC(=O)CCN2CCC(C(N)=O)CC2)c1`?
Pf growth 96h: 6.57µM; HCMV inh: inactive; FBPA Giardia inh: inactive; Pf growth 48h: inactive; Sm TGR block: inactive

Results for O=C(O)c1ccc(N2C(=O)CC(N3CCN(c4cccc(C(F)(F)F)c4)CC3)C2=O)cc1 (stereo not drawn) ?
Pf growth 96h: inactive; HCMV inh: inactive; FBPA Giardia inh: inactive; Pf growth 48h: inactive; Sm TGR block: 89.1µM

What do the screens show for `O=c1c2sc3ccccc3c2n(Cc2cccc(Cl)c2)c(=O)n1Cc1ccccc1`?
HCMV inh: inconclusive; Sm TGR block: inactive

What do the screens show for `COc1ccc(-c2oc3ccccc3c2C(=O)OCc2ccc([N+](=O)[O-])cc2)cc1`?
Pf growth 96h: inactive; HCMV inh: -62.1; FBPA Giardia inh: inactive; Pf growth 48h: inactive; Sm TGR block: inactive

Compound activity (PubChem)
